The full list was thinned out, with hits kept by preference.
APEX1 inh – inhibitors of human APE1 endonuclease | P27695 | hit rate 0.35% among 350,000 | recombinant APE1, TAMRA/BHQ-2 abasic DNA cleavage fluorescence | AID 2517 | Potency, µM (top dose mostly 65.8 µM), without a hit: top-dose activity change, negative = inhibition, hits mostly inhibitors;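 also: plate controls were vehicle for no effect and reference inhibitor for full effect; nearly all actives have a fitted effect of over 55% in size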
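0.75 nM APE1 + cpd, 15 min RT; start w/ 50 nM TAMRA/BHQ-2 THF-abasic dsDNA; kinetic fluor 525/598 nm ×3 reads @60 s; Δ(read3−read1); normalized to DMSO and NSC13755 control wells.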
RECQ1 inh – blocks DNA unwinding by human RECQ1; RECQ1 DNA unwinding, red fluorescence kinetic read; Potency, µM (highest dose often 57.3 µM), for inactives: top-dose activity, negative = inhibition, hits mostly inhibitors; hit rate 0.54% among 240,000;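 also: plate controls were vehicle for no effect and no enzyme for full effect; nearly all actives have a fitted effect of over 30% in size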
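50 nM RECQ1T1 preincubated 15 min with compound in Tris pH 8.0 buffer with MgCl2, DTT, Tween-20 and 2.5 ug/ml poly(dI-dC); started with 200 nM TAMRA/BHQ-2 forked duplex and 2 mM ATP. Unwinding read as fluorescence (525/598 nm), two reads 2 h apart.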
TDP1 inh – inhibitors of human tyrosyl-DNA phosphodiesterase TDP1. Q9NUW8. recombinant TDP1, AlphaScreen DNA substrate cleavage. Potency, µM (highest dose often 130 µM), for inactives: top-dose activity change, negative = inhibition, usual class: inhibitors. hit rate 0.28% among 350,000; also: nearly all actives have a fitted effect of over 40% in size
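Here, a 5' biotin and 3' phosphotyrosine-FITC DNA oligonucleotide reports Tdp1 activity: intact substrate bridges AlphaScreen beads, while cleavage leaves a 3' phosphate and drops signal. All incubations at room temperature.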
BLM inh – Bloom syndrome helicase (human) inhibition; recombinant BLM DNA unwinding, fluorescence dequenching; hit rate 0.2% among 350,000; Potency, µM (titrated, usually from 56.1 µM), for the others: top-dose activity change, negative = inhibition, hits mostly inhibitors; P54132;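 also: plate controls were vehicle for no effect and no enzyme for full effect; nearly all actives have a fitted effect of over 35% in size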
L3MBTL1 block – blocks human L3MBTL1; AlphaScreen L3MBTL1–H3K9me1 peptide binding; Q9Y468; Potency, µM (titrated, usually from 57.1 µM), for the others: top-dose activity, negative = inhibition, actives largely listed as inhibitors; hit rate 0.66% among 230,000; also: nearly all actives have a fitted effect of over 60% in size
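First, the protein-peptide complex forms for 30 min at room temperature (L3MBTL1 50 nM, biotinylated H3K9me1 peptide 75 nM). Next, compounds are pin-transferred and incubated 30 min. Finally, AlphaScreen beads are added and read after 30 min.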
KDM4E inh – inhibitors of human JMJD2E histone demethylase; JMJD2E catalytic domain, FDH-coupled NADH fluorescence (FDH is formaldehyde dehydrogenase); Potency, µM (top dose mostly 57.1 µM), for the others: at the highest dose activity change, negative = inhibition, hits mostly inhibitors; hit rate 1.6% among 230,000; active = well fitted inhibition curve with a large enough effect, not every such curve was filed as active; inconclusive = small, poorly fitted or top-dose-only effect, or another doubt; inactive = no such curve, though single readings can be large or run the other way;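 also: 0% = wells with enzyme and -100% = buffer wells without enzyme; nearly all actives have a fitted effect of over 50% in size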
Target sequence (B2RXH2 1-337 limits assumed): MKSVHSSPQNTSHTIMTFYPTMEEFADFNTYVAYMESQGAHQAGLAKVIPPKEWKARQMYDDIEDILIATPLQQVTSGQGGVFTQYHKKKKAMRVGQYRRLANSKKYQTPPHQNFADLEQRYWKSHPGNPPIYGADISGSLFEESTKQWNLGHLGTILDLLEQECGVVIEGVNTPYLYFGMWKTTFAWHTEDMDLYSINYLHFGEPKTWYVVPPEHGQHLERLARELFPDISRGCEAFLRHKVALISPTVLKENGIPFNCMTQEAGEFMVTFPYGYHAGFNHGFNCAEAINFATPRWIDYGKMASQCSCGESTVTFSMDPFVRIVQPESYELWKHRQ
The depositor's hits bear a star; i = inactive; ? = inconclusive; . = no result shown; [ ] = remark or other dose. Unless noted, calls follow the shape of the dose curve; as a rule, active = well fitted curve in the direction sought with a large enough effect; inconclusive = small, poorly fitted or top-dose-only effect, or another doubt; inactive = no such curve, though single readings can be large; an effect the other way counts as inactive or inconclusive. Unless noted, % is scaled to controls: 0 for no effect and ±100 for the full control effect; potency is read from the fitted curve at half-maximal effect.

SMILES | APEX1 inh | RECQ1 inh | TDP1 inh | BLM inh | L3MBTL1 block | KDM4E inh
O=C(O)c1ccc(NC2=C/C(=N/S(=O)(=O)c3ccccc3)c3ccccc3C2=O)cc1 | ? | -7% | 9% | 14µM* | . | -20%
Cc1c(P(=S)(c2ccccc2)c2ccccc2)c2ccccc2n1Cc1ccccc1 | . | . | 0% | . | . | .
Cc1nc2ccc(C(=O)O)cc2c2c1CC(C)S2 (centres undefined) | ? | i | 20µM* | 5% | . | ?
CC(N)COC(=O)C(CCCCN)NC(=O)Cc1c(-c2ccc3ccccc3c2)[nH]c2c1ccc1ccccc12 (centres undefined) | 9% | -25% | 17% | -12% | . | .
CC[C@H](C)[C@H](NC(=O)[C@H](CC(C)C)NC(=O)[C@H](CC(N)=O)NC(=O)[C@@H](NC(=O)[C@@H](N)Cc1ccc(O)cc1)[C@@H](C)CC)C(=O)N[C@@H](Cc1ccc(O)cc1)C(=O)N[C@@H](CCCN=C(N)N)C(=O)N[C@@H](CC(C)C)C(=O)N[C@@H](CCCN=C(N)N)C(=O)N[C@@H](Cc1ccc(O)cc1)C(N)=O | 0% | -5% | 13% | 2% | . | .
Cc1ccc2[nH]c(C)c(CC(=O)O)c2c1 | 13% | i | 5% | -4% | . | 22µM*
Nc1nc(Nc2cccc(F)c2)nc(NCc2ccco2)c1[N+](=O)[O-] | 1% | -17% | 6% | ? | . | 5%
Clc1nc(Nc2ccc(N3CCOCC3)cc2)c2ccccc2n1 | 0% | 14% | -2% | -14% | -16% | ?
CNC(=S)N/N=C/c1cc(Br)cc(Br)c1O | -14% | -8% | -1% | 3% | 2µM* | -2%
CCOC(=O)c1ccc(CC(=O)c2oc3cc(O)ccc3c2C)o1 | -3% | -4% | 11% | -14% | -11% | ?
O=C(Oc1ccc2c(=O)c(Oc3ccc4ccccc4c3)coc2c1)c1cncc(Br)c1 | -5% | i | -3% | -4% | 2% | 11µM*
Cc1cc(SCC(=O)N/N=C/c2ccc(O)c(O)c2O)c(C)cc1Br | ? | i | 9% | -17% | . | 10µM*
c1cncc(-c2cc(-n3ccnc3)ncn2)c1 | -11% | i | . | 2% | . | .
O=C(CSc1nc2sc3c(c2c(=O)n1-c1ccccc1)CCCC3)N/N=C/c1ccccc1C(=O)O | 11µM* | . | 22µM* | ? | . | .
CCOc1ccccc1N1C(=O)c2ccccc2N/C1=C\N1CCN(C(=O)c2ccco2)CC1 | . | . | 1% | . | . | .
CC(=O)c1sc2nc(CSc3nnnn3-c3ccccc3)[nH]c(=O)c2c1C | 3% | i | 8% | 16µM* | ? | -17%
NC(=S)N/N=C/c1cccc(O)c1O | ? | -10% | 0% | 1% | 28µM* | 35µM*
O=C[C@H](O)[C@@H](O)[C@@H](O)[C@H](O)CO | 1% | . | . | . | . | .
CC(=O)OC[C@]12CC[C@H]3[C@@](C)(CC[C@H]4C(C)(C)CCC[C@]34C)[C@@H]1C[C@H](C1=CC(=O)O[C@H]1OC(C)=O)O2 | 9.5µM* | . | -5% | . | -8% | .
Cc1nn(-c2ccc(N3CCCCC3)nn2)c(C)c1CCC(=O)NCc1ccc(Cl)cc1 | . | . | 8% | 3% | . | .
Cc1csc(C(=O)O)c1-n1cccc1 | ? | -21% | 13µM* | -3% | ? | 10%
CC(C)(C)N1C(=O)[C@H]2[C@@H]3[C@H](O)[C@H](O)CC(=O)[C@H]3CC[C@H]2C1=O | 16%[12.4 µM] | 1%[11.5 µM] | -4%[21 µM] | 4%[12.4 µM] | . | .
O=C1CN(S(=O)(=O)c2ccc3c(c2)OCCO3)CCN1S(=O)(=O)c1c(F)cccc1F | . | . | 0% | . | . | .
Cc1cc(SCC(=O)Nc2ccc3[nH]c(=O)[nH]c3c2)nc2ccccc12 | -13% | . | 45µM* | . | 2% | .
Cc1ccc(S(=O)(=O)c2c(O)cc(C)c(NS(=O)(=O)c3ccc(Br)cc3)c2C)cc1 | . | . | . | -12% | . | .
Cn1c(=O)c(NC2CCCCC2)c2c3c(cccc31)C(=O)c1ccccc1-2 | 1% | i | 3% | 1% | 37% | -6%
N#Cc1c(-c2ccc(-c3ccccc3)cc2)no[n+]1[O-] | -7% | . | . | . | . | .
CCC(=O)Nc1c(OC(=O)CC)ccc2c(C)cc(=O)oc12 | 15% | -14% | -3% | -1% | -5% | 4µM*
COc1cccc(C2c3c(ncn(-c4ccccc4OC)c3=N)Oc3ccc4ccccc4c32)c1 (centres undefined) | . | . | 6% | . | . | .

Assay outcomes deposited in PubChem BioAssay by National Center for Advancing Translational Sciences (NCATS).
